# According to publication PMC12615815:
# Key:
# Experiment in all cases: cross-link between two proteins; cross-linking mass spectrometry
# [1] = target: Large ribosomal subunit protein bL25 (UniProt P68919)
# [2] = target: Large ribosomal subunit protein uL23 (UniProt P0ADZ0)
# [3] = target: Small ribosomal subunit protein bS1 (UniProt P0AG67)
# [4] = target: Small ribosomal subunit protein uS14 (UniProt P0AG59)
substance,measurement,setting,value
"Large ribosomal subunit protein uL16, P0ADY7",listed as a hit,[1],yes
"Large ribosomal subunit protein bL9, P0A7R1",listed as a hit,[1],yes
"Large ribosomal subunit protein uL29, P0A7M6",listed as a hit,[2],yes
"Small ribosomal subunit protein bS18, P0A7T7",listed as a hit,[3],yes
"Large ribosomal subunit protein bL31, P0A7M9",listed as a hit,[4],yes
"Small ribosomal subunit protein uS3, P0A7V3",listed as a hit,[4],yes
